Data on 40 compounds can be found in PubChem BioAssay (NCI).

The structures appear in SMILES notation. Where “and” joins values, the source holds several entries; their conditions need not be identical. Equal values may be shown once. Compounds without any hit were thinned out: in the full panel of roughly 83,000, 20% have a hit.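 Growth was measured after 48 h exposure to one concentration of compound in 96-well plates. Values under 10 count as active.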 Calls of active or inactive are those of the source.

The assay relates to NCI-H322M lung. The assay can be described thus: NCI-60 one-dose screen, 48 h (100 = growth as untreated, 0 = no growth, -100 = all killed). The settings on record: 10 µM unless noted. As to the method:
Growth inhibition of the NCI-H322M human Non-Small Cell Lung tumor cell line is measured as a screen for anti-cancer activity. Cells are grown in 96 well plates and exposed to the test compound for 48 hours. Compounds are tested at a single concentration, which is 10^-5 M for most compounds. The reported endpoint is percent growth (GI% or GIPRCNT), where numbers from 0 - 100% represent growth inhibition, and numbers from -100% - 0 represent cell death. For example, a value of 40 represents 60% growth inhibition. A value of 0 means no net growth occurred over the course of the experiment. A value of -40 indicates 40% of cells at the beginning of the experiment died by the end of the experiment. A value of -100 means all cells are dead at the end of the experiment.
NCI-60 Human Tumor Cell Lines Screen was performed using the standard one-dose NCI protocol, which is described in more detail at https://dtp.cancer.gov/discovery_development/nci-60/default.htm.
Compounds with GIPRCNT values below 10 were considered active. Activity score was based on GIPRCNT using the following formula: […]
Score is 0 for GIPRCNT values of 100 or above, 50 for GIPRCNT values of 0, and 100 for GIPRCNT values of -100.
For the compound `COc1ccc(-c2cc(-c3cc(OC)c(OC)c(OC)c3)c(C#N)c(=O)n2CCCCC(=O)O)cc1`, the growth is 98.4% (inactive). The value for `Cc1ccc(-c2nc3nc(-c4ccc(Br)cc4)nc(N4CCCNCC4)c3o2)cc1` was 68.9% (inactive); that for `COc1ccc(CN2CCc3c(Cl)nc(N)nc3C2=O)c(OC)c1` was 14.9% [100 µM] (inactive). On to `Cc1ccc2c(c1)C(C)Cc1c(ncnc1-n1cnc3cc(C)ccc31)N2C` (stereo not given), for which the growth was 63.5% (inactive). On to `Cc1ccc(-c2nc(SCC(=O)c3ccc(C#N)cc3)[nH]c(=O)c2C#N)cc1`, for which the growth is 106% (inactive). As for `CSc1nnc(-c2cc3c([nH]c4ccccc43)c(-c3cccc(O)c3)n2)n1-c1ccc(C)cc1`, the growth was 70.3% (inactive). On to `Nc1nc(CSc2n[nH]c(N)n2)nc(Nc2ccccc2)n1`, for which the growth was 97.8% (inactive). Turning to `CN1CCN(c2ccc(Nc3ncc(C(N)=O)c(NCCCNC(=O)C4CCC4)n3)cc2)CC1`, the growth was 75.8% (inactive). As for `COc1ccc(-c2cc(-c3cccnc3)nc3sc4c(Cl)nnnc4c23)cc1OC`, the growth is 95.3% (inactive).

For `C/C=C(/C)C(=O)O[C@@H]1CC(C)(C)CC2C34OC(=O)[C@@]21CC[C@@]3(C)[C@]1(C)CCC2C(C)(C)C(=O)CC[C@]2(C)C1C[C@@H]4Cl` (stereo not given in full), the growth is 98.2% (inactive).

Regarding `C=CCN1C=CC(=O)[C@H](O[Si](C)(C)C(C)(C)C)[C@@H]1/C=C/c1ccccc1`, the growth is -59.2% [100 µM] (active). Consider `NCCOCCOc1ccccc1`, for which the growth is 96.1% (inactive). For `Cc1nonc1-c1ccc2c(c1)OCO2`, the growth was 113% (inactive) and 124% (inactive). The value for `CCOC(=O)c1ccc(Nc2ncnc3c2cnn3-c2cccc(F)c2)cc1` was 102% (inactive); that for `CC(=NCc1ccccc1)c1ccc(O)cc1O` was 103% (inactive); that for `CCN(c1cc(-c2ccc(CN3CCC(/C=C/S(=O)(=O)c4ccccc4)CC3)cc2)cc(C(=O)NCc2c(C)cc(C)[nH]c2=O)c1C)C1CCOCC1` was 85.1% (inactive). The value for `Clc1nccc2c(-c3csc(-c4c[nH]c5ccc(Br)cc45)n3)c[nH]c12` was 70.4% (inactive); that for `COc1ccc(C/C(C)=C(\c2ccc(O)cc2)c2ccc(OCCCN(C)C)cc2)cc1` was 94% (inactive).

On to `CCN1C(=O)/C(=c2\sc3n(c2=O)C2C(NN=3)N(CC)C(=O)N2CC)c2ccccc21` (stereo not given), for which the growth is 46.5% (inactive). The value for `O=Nc1c(O)ccc2ccccc12` was 97.1% (inactive); that for `O=C(Nc1ccc(Cl)c(Cl)c1)Nc1ccc(Cl)c(Cl)c1` was -93.6% (active) and 19.2% (inactive); that for `Cc1ccc(Nc2nc(-c3cc(O)c(C)c(C)c3O)cs2)cc1` was 102% (inactive). The value for `CN1CCN(Cc2ccc(NC(=O)c3nc4ccc5[nH]ncc5c4c4c3CCCC4)cc2C(F)(F)F)CC1` was 19% (inactive); that for `CCOC(=O)c1cc2c(n1Cc1cc(OC)cc(OC)c1Br)-c1nc(NC(C)=O)sc1CCC2` was 80.2% (inactive). The value for `C=C[C@]1(C)C=C2CC[C@@H]3C(C)(C)C(=O)CC[C@@]3(C)[C@@H]2CC1` was 77% (inactive); that for `Oc1ccccc1C=Nc1ccc(N2CCN(c3ccccc3)CC2)cc1` was 98.2% (inactive). As to `O=C1c2cccc3cccc(c23)C(=O)N1N1C(=O)c2cccc3c(N4CCNCC4)ccc(c23)C1=O`, the growth is 88.2% (inactive). As for `[2H]C([2H])([2H])Oc1cc(F)ccc1/C=C/C(=O)/C=C(/C=C/c1ccc(F)cc1OC([2H])([2H])[2H])OB(F)F`, the figure is 82% (inactive). For `O=C1CCc2c(sc3[nH]c(=S)n(Cc4ccc(Cl)cc4)c(=O)c23)C1`, the growth was 11.4% (inactive). The value for `N#CSc1c[nH]c2ccc(/C=C/C(=O)/C=C(/C=C/c3ccc4[nH]cc(SC#N)c4c3)OB(F)F)cc12` was 94.9% (inactive); that for `O=C(NCc1ccc(Cn2c(=O)sn(-c3ccc(Cl)cc3)c2=O)cc1)OCc1ccc2c(Cl)cc(Cl)c(O)c2n1` was 45.7% (inactive); that for `Clc1ccc(CNc2ccc3nc(CCC4CCCCC4)[nH]c3c2)cc1` was 87.9% (inactive). The value for `O=C1/C(=C/c2ccccc2)CN(C(=O)C(Cl)Cl)C/C1=C\c1ccccc1` was 37.4% (inactive); that for `COc1cc2c(cc1OCCCOC1=C=C=C(c3ccc4c(c3)c3cc(-c5ccc(OCCCOc6cc7c(cc6OC)C(=O)N6CCC[C@H]6C=N7)cc5)ccc3n4S(=O)(=O)c3ccc(C)cc3)C=C1)N=C[C@@H]1CCCN1C2=O` was 216% (inactive); that for `CCCN1C(=O)/C(=c2\sc3n(c2=O)C2C(NN=3)N(CC)C(=O)N2CC)c2ccccc21` (stereo not given) was 53.1% (inactive).

Turning to `O=C1c2cc3c(cc2-c2c1c1ccc(Cl)cc1c(=O)n2CCCn1ccnc1)OCO3`, the growth was 10.5% (inactive). Consider `CCCCCCCCn1ccc2cc(NC(=O)CN3CCN(c4nc(C)cc(N5CCCCC5)n4)CC3)ccc21`, for which the growth was 101% (inactive).

For the compound `Cc1cc(N2CCN(CC(=O)Nc3ccc4c(ccn4Cc4ccccc4)c3)CC2)nc(N2CCCCCC2)n1`, the growth is 77.9% (inactive).

For `COc1ccc(C/C(C)=C(/c2ccc(OCCN3CCCC3)cc2)c2ccc(OC(=O)NCc3ccccc3)cc2)cc1`, the growth was 92% (inactive). The value for `COc1cc(/C=C2\CCC/C(=C\c3cc(CN4CCCC4)c(O)c(OC)c3)C2=O)cc(CN2CCCC2)c1O` was 44.3% (inactive).
